Twelve compounds from PubChem BioAssay (NCI) can be followed below.

The panel holds about 83,000 compounds, 20% with a hit somewhere; the sample as a whole holds those more often.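 Single-dose data. Exposure time 48 hours. Values below 10 considered active.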 Unmarked numbers belong to inactive results. Active and inactive are the calls of the source.

Some test systems named below: SK-MEL-2 melanoma; EKVX NSCLC; SN12C renal; UO-31 renal; TK-10 renal; ACHN renal; CAKI-1 renal; A498 renal; CCRF-CEM leukemia; MOLT-4 leukemia.
What all share (test): NCI-60 one-dose screen, 48 h (100 = growth as untreated, 0 = no growth, -100 = all killed)
Common to all, as to conditions: 10 µM

`COc1ccc(/C(=N\N)C(=O)c2ccccc2)cc1` (tested in a mixture with another compound): the growth is 112% in the assay on SK-MEL-2 melanoma; 91.4% in the assay with EKVX NSCLC; 88.5% with SN12C renal; 81.1% with UO-31 renal; 108% in the assay on TK-10 renal; 98.3% in the assay with ACHN renal. The growth in the assay with CAKI-1 renal was 90.8%; in the assay on A498 renal it was 83.2%; in the assay with CCRF-CEM leukemia, 88.2%; in the assay with MOLT-4 leukemia it was 80.4%.

On to `Cc1cccc(N=Cc2ccccc2O)c1C`, for which the growth was 129% in the assay on SK-MEL-2 melanoma; 93.7% in the assay on EKVX NSCLC; 89.6% in the assay with SN12C renal; 105% with UO-31 renal; 121% in the assay on TK-10 renal; 110% in the assay on ACHN renal. The growth was 92.4% in the assay with CAKI-1 renal, 106% in the assay on A498 renal, 101% in the assay with CCRF-CEM leukemia and 98.1% in the assay with MOLT-4 leukemia.

On to `CCOC(=O)C1=CSC2=NC3=C(CCC/C3=C\c3cc(OC)c(OC)c(OC)c3)C(c3cc(OC)c(OC)c(OC)c3)N12` (configuration not stated), for which the growth in the assay with SK-MEL-2 melanoma was 106%; with EKVX NSCLC, 95.1%; with SN12C renal it was 54.4%; with UO-31 renal, 69.9%; in the assay with TK-10 renal, 84.7%; in the assay with ACHN renal it was 45.9%. Besides, the growth with CAKI-1 renal is 66.3%; in the assay on A498 renal, 78.4%; with CCRF-CEM leukemia, 16.8%; in the assay with MOLT-4 leukemia, 52.7%.

On to `CC(C)c1ccc(C(C)C(=O)N(CC2=C(C(C)c3ccccn3)c3ccccc3C2)C(C)C)cc1` (configuration not stated), for which the growth in the assay on SK-MEL-2 melanoma was 24.1%; in the assay on EKVX NSCLC it was 13.6%; with SN12C renal it was 34%; in the assay on UO-31 renal it was -12.2% (active); with TK-10 renal, 53.8%; in the assay with ACHN renal it was 36.6%. Also, the growth in the assay with CAKI-1 renal was 3.55% (active); in the assay on A498 renal it was 49.1%; in the assay with CCRF-CEM leukemia it was 30.4%.

Consider `Oc1cccc(-c2nc3sccn3c2-c2ccncn2)c1`, for which the growth in the assay with SK-MEL-2 melanoma is 83.7%; in the assay on EKVX NSCLC, 92.8%; with SN12C renal, 92.1%; with UO-31 renal, 76.8%; in the assay with TK-10 renal it was 123%; in the assay with ACHN renal, 97.8%. For the same compound, the growth in the assay on CAKI-1 renal was 69.8%; in the assay on A498 renal, 119%; in the assay on CCRF-CEM leukemia it was 94.1%; in the assay with MOLT-4 leukemia, 101%.

Regarding `CN1C(=O)C2(Nc3cc(Cl)ccc3S2)c2cc(Cl)ccc21` (configuration not stated), the growth in the assay with SK-MEL-2 melanoma is 108%; in the assay on EKVX NSCLC it was 79.2%; in the assay on SN12C renal, 82.2%; in the assay on UO-31 renal it was 56.9%; in the assay with TK-10 renal, 125%; in the assay with ACHN renal, 92.3%. Further, the growth in the assay on CAKI-1 renal was 82.2%; with A498 renal it was 73%; in the assay on CCRF-CEM leukemia, 71.6%; in the assay on MOLT-4 leukemia, 82.5%.

Regarding `COc1cc2c(cc1OC)C(C(CCCCCC(CCC(C)C)C1NCCc3cc(OC)c(OC)cc31)CCC(C)C)NCC2` (configuration not stated), the growth in the assay with SK-MEL-2 melanoma was -91.9% (active); with EKVX NSCLC, -74.4% (active); in the assay with SN12C renal it was -85.5% (active); in the assay on UO-31 renal, -96.3% (active); in the assay on TK-10 renal it was -97.2% (active); in the assay with ACHN renal, -100% (active). Also, the growth in the assay on CAKI-1 renal was -84.7% (active); in the assay with A498 renal, -59.6% (active); in the assay with CCRF-CEM leukemia, -74.3% (active); with MOLT-4 leukemia, 2.91% (active).

`COc1cccc(-c2nc3sccn3c2-c2cccc(S(C)(=O)=O)c2)c1`: the growth in the assay on SK-MEL-2 melanoma is 115%; in the assay with EKVX NSCLC it was 78.4%; in the assay with SN12C renal it was 99.1%; in the assay on UO-31 renal, 73.1%; with TK-10 renal, 102%; in the assay with ACHN renal it was 96.2%. For the same compound, the growth is 82.2% in the assay on CAKI-1 renal, 106% with A498 renal, 98.2% in the assay with CCRF-CEM leukemia and 104% with MOLT-4 leukemia.

Regarding `C=C1CCC2(C#N)[C@H]3[C@H](CC[C@@H]2C)[C@@H](C)C[C@@H](CC(C)(C)NC(=O)CN2CCC2=O)[C@H]13` (some centres not stated), the growth in the assay on SK-MEL-2 melanoma is 64.4%; in the assay with EKVX NSCLC, 52.6%; in the assay on SN12C renal it was 57.1%; with UO-31 renal, 47.3%; in the assay with TK-10 renal, 81.4%; in the assay on ACHN renal, 65.6%. Further, the growth in the assay with CAKI-1 renal is 56.4%; in the assay on A498 renal, 92.1%.

Regarding `O=C(CCl)Oc1ccc(OC(=O)CCl)cc1`, the growth with SK-MEL-2 melanoma was 96.1%; in the assay on EKVX NSCLC, 90.4%; in the assay with SN12C renal, 87.2%; with UO-31 renal it was 64.1%; in the assay on TK-10 renal, 113%; in the assay with ACHN renal, 75.2%. Further, the growth in the assay on CAKI-1 renal is 93.7%; with A498 renal, 97.4%; in the assay on CCRF-CEM leukemia, 13.3%; with MOLT-4 leukemia, 84.2%.

Regarding `CCC(=O)OC1CCC2C3CCC(=O)OC3C(C)(CCC(=O)O)CC12C` (configuration not stated), the growth in the assay with SK-MEL-2 melanoma was 12.7%; with EKVX NSCLC, 8.81% (active); in the assay with SN12C renal, 55.5%; in the assay on UO-31 renal, 47.1%; in the assay on TK-10 renal, 47%; in the assay on ACHN renal it was 43.9%. Besides, the growth is -4.08% (active) in the assay with CAKI-1 renal, -71.5% (active) with A498 renal, -14.8% (active) with CCRF-CEM leukemia and -0.59% (active) in the assay on MOLT-4 leukemia.

As to `CCC(CC)n1c(C)cc(=O)n1C(CC)CC`, the growth with SK-MEL-2 melanoma was 111%; in the assay with EKVX NSCLC, 113%; with SN12C renal, 105%; in the assay with UO-31 renal, 115%; in the assay on TK-10 renal, 109%; in the assay on ACHN renal it was 101%. In addition, the growth in the assay with CAKI-1 renal is 97.6%; in the assay on A498 renal, 116%; in the assay with CCRF-CEM leukemia, 107%; in the assay with MOLT-4 leukemia, 103%.
